Measured values published in PubChem BioAssay.
Values joined by “and” are separate entries in the source; they are usually repeats but may differ in a detail not shown here. Equal values may be shown once. For some assays here: Measured potencies and affinities stand elsewhere. Active and inactive are the calls of the source.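 The calls were made as follows, unless noted: active = compounds whose cell count with miR-34 switched on is under 0.7 times the count with it off; inactive = the rest.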

What was measured:
[1] = blockers of polyQ-driven CASP3 activation – cell-based (AID 1583); conditions: polyglutamine-induced caspase-3 activation, cell assay; stronger effect = higher value;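 tested at 10 µM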
[2] = yeast 75Q aggregation reduction – 75Q-TubU reporter (AID 1593); conditions: Yeast 75Q polyglutamine aggregation reporter
[3] = restoration of touch response, mutant HTT neurons – whole organism, C. elegans mechanosensory neurons, N-terminal huntingtin (AID 1599); conditions: C. elegans polyQ-huntingtin mechanosensory neurons, stronger effect = higher value
[4] = blockers of cytochrome c efflux from mitochondria – biochemical, purified mitochondria (AID 1603); conditions: stronger effect = lower value;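 also: mouse liver mitochondria challenged with calcium chloride; signal normalized to the plate average as 100%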
[5] = polyglutamine aggregate formation blockers (AID 1604); conditions: polyglutamine-induced protein aggregation inhibition assay; stronger effect = higher value; tested at 2.5 µM
[6] = glutamate transport activators, MN-1 cells, MN-1 cell line (AID 1612); conditions: MN-1 motor neuron cells, stronger effect = higher value;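 also: tested at 1 µM final; 0% = mean of DMSO vehicle wells on each plate; positive means more glutamate uptake than control and negative means less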
[7] = GFP-Q80 aggregate reduction, neuronal-like cells, cell-based, NGF-treated PC12, GFPQ80 (AID 1614); conditions: PC12 NGF-treated GFP-polyQ80 inclusion reduction;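 also: lower means fewer inclusions and 0 means no inclusions at all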
[8] = 75Q-TubH aggregate inhibition, S. cerevisiae, yeast (AID 1616); conditions: S. cerevisiae 75Q-TubH polyglutamine aggregation suppression; stronger effect = higher value
[9] = compounds altering circadian rhythm period length – cell-based, LOPAC library, luminescence reporter (AID 2774; call rule not given here;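 also: values are relative to mean of DMSO wells on each plate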); conditions: circadian reporter cells, at 7 µM, actives lie on both sides
[10] = P. berghei load reduction in hepatocytes – cell-based, HepG2, luciferase luminescence, HepG2 viability, primary screen (AID 624349; in the data active = parasite load remaining mostly below about 12%, no sharp cut-off; inactive = mostly above about 10%;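 also: 100% = mean of DMSO negative control wells on the same plate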); conditions: P. berghei liver stage in HepG2, luciferase luminescence, concentration not given here; parasite load remaining: stronger effect = lower value; viability: measured here: HepG2 viability without parasites
[11] = test system: Hepatitis C virus NS3 helicase; test: blockers of NS3h binding to ssDNA – biochemical, fluorescence polarization, LOPAC1280 library, primary screen (AID 687035; in the data active = inhibition above about 37%); conditions: Purified HCV NS3 helicase, Cy5-dT15 ssDNA binding fluorescence polarization; stronger effect = higher value; concentration not given here
[12] = molecular target: 6-phosphogluconate dehydrogenase, decarboxylating (Homo sapiens) (UniProt P52209); test: inhibition of human phosphogluconate dehydrogenase – biochemical, recombinant enzyme, NADPH absorbance, primary screen (AID 1159550;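 active = at least 20% inhibition of 6-phosphogluconate dehydrogenase activity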); conditions: recombinant 6PGD, NADPH absorbance 341 nm; at 10 µM; stronger effect = higher value
Sequence of 6-phosphogluconate dehydrogenase, decarboxylating (Homo sapiens) (P52209 whole entry, looked up): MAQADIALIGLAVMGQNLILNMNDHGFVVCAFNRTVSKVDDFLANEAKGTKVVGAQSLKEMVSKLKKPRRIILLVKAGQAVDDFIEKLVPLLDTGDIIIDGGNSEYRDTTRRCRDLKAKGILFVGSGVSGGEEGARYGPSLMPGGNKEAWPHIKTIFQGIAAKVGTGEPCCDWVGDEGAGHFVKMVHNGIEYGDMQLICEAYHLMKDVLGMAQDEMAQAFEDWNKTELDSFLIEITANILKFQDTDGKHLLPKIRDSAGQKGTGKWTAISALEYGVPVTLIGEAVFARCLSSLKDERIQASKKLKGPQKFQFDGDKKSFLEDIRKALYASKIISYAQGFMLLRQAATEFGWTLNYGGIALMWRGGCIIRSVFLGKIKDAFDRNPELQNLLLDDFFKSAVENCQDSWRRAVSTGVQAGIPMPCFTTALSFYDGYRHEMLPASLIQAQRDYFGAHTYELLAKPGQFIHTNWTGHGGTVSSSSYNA

[13] = EMT-state selective cytotoxicity in co-culture – imaging, PC-3E GFP, TEM4-18 mCherry, primary screen (AID 1345086;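 active = compounds killing one labelled cell type while sparing the other, by normalised counts and ratio limits, not self-fluorescent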;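 as to all read-outs here: cells exposed to compound for 72 h before imaging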;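 as to red/green cell ratio (normalised): normalised mesenchymal count divided by normalised epithelial count so high means epithelial killing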); conditions: PC-3E GFP / TEM4-18 mCherry co-culture, imaging cell counts, at 1 µM; for red/green cell ratio (normalised): actives lie on both sides, counts scaled to control wells, 1 = unselective
[14] = viability loss with induced miR-34 in A549 – imaging, A549 dox-inducible miR-34, nuclei and caspase counts, primary screen (AID 1347080); conditions: A549 miR-34 inducible, Hoechst nuclei count, 48 h
[15] = blockers of cellular phospholipid synthesis – cell-based, LOPAC library, screen 4, primary screen (AID 1347384; call rule not given here); conditions: animal cells, phospholipid biosynthesis inhibition screen; at 10 µM
[16] = molecular target: Mitogen-activated protein kinase 7 (Homo sapiens) (UniProt Q13164); test: Gal4-ERK5 driven luciferase induction – cell-based, HTS, primary screen (AID 1508626;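 active = luciferase signal above three times the same-plate solvent-only control wells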;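 also: luciferase driven by Gal4-ERK5 fusion binding five Gal4 sites before minimal TATA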); conditions: HeLa Gal4-ERK5 transactivation, 18 h, at 5 µM, stronger effect = higher value
Sequence of Mitogen-activated protein kinase 7 (Homo sapiens) (Q13164 whole entry, looked up, the tested form may be a part): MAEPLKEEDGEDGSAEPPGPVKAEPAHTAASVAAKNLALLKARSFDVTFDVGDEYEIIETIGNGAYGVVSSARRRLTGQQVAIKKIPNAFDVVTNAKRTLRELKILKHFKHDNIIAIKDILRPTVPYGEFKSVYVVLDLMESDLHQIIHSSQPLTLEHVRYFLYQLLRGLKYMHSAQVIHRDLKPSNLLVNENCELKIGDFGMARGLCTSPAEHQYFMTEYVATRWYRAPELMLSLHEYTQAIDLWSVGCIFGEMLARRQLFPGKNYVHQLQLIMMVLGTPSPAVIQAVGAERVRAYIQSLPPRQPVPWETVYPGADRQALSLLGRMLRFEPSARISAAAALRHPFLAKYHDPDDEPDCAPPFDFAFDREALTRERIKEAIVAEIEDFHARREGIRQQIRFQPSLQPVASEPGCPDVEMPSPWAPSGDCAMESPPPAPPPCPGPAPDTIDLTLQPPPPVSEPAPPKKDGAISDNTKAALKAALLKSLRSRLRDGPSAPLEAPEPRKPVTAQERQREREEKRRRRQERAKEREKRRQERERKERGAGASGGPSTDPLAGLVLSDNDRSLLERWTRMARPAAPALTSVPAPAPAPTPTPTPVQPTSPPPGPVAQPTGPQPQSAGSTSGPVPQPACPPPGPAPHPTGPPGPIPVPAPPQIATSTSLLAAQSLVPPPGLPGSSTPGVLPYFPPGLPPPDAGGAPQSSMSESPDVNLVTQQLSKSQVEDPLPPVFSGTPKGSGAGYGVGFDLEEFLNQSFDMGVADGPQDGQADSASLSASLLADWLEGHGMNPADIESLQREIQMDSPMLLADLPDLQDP

[17] = galactose survival enhancers in mitochondrial complex I cybrids – cell-based, galactose medium, ATP luminescence, primary screen (AID 1645843;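 active = z-score of at least 1.8 in each of two replicates, scored against plate mean and spread of sample wells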;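 also: positive z means more ATP and so rescue of galactose-driven cybrid death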); conditions: complex I mutant cybrid cells, 72 h, stronger effect = higher value
[18] = MELAS cybrid and Rieske KO viability enhancers – cell-based, MELAS cybrids, Rieske KO mouse fibroblasts, CellTiter-Glo, primary screen (AID 1508586;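 active = mean z-score across replicates of 1.96 or higher in either the MELAS or the Rieske mutant cell line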;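 also: z relative to plate mean and SD of compound and empty wells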); conditions: low glucose
[19] = molecular target: NAD(+) hydrolase SARM1 (Homo sapiens) (UniProt Q6SZW1); test: blocking NAD cleavage by SARM1 SAM-TIR – cell lysate, NAD-Glo luminescence (AID 1508614;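 active = compound whose remaining NAD level is above about 45 nM, limit read from the data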;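 also: higher remaining NAD means stronger inhibition of SARM1 NADase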); conditions: SAM-TIR HEK293T lysate NADase, at 1 µM, stronger effect = higher value
Sequence of NAD(+) hydrolase SARM1 (Homo sapiens) (Q6SZW1 whole entry, looked up): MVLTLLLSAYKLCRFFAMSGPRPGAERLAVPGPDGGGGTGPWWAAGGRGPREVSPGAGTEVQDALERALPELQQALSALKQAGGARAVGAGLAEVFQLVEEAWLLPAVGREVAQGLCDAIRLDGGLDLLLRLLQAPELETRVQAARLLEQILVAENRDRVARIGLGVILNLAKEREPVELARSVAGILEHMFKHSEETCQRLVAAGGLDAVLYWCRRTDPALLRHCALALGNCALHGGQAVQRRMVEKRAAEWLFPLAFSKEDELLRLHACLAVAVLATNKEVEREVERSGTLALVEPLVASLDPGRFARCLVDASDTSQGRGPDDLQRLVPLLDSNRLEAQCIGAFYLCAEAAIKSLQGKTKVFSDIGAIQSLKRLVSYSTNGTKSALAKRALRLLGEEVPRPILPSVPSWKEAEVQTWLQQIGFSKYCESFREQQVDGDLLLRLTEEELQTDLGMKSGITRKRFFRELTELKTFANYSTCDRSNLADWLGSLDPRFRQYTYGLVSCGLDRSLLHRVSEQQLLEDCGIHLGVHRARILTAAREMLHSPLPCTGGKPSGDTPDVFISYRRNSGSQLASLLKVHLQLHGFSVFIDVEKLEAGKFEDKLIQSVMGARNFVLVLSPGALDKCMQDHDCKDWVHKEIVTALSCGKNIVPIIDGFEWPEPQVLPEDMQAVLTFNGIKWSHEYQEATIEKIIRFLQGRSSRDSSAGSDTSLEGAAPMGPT

[20] = measured here: epithelial PC-3E GFP cell survival
[21] = measured here: mesenchymal TEM4-18 mCherry cell survival
[22] = stronger effect = lower value, cell number ratio, induced over uninduced
[23] = measured here: relative caspase fold change +Dox/-Dox
[24] = measured here: total cells with miR-34 induction, stronger effect = lower value
[25] = measured here: total cells without miR-34 induction
[26] = MELAS cybrid survival, CellTiter-Glo 48 h, stronger effect = higher value
[27] = Rieske KO mouse fibroblast survival, CellTiter-Glo 72 h

NCCCS(=O)(=O)O
inhibition [1]: -8.14%
score [2]: 1.19
rescue above control [3]: -7.13
cytochrome c release ratio [4]: 1.17
inhibition of aggregation [5]: 80.3%
glutamate uptake change [6]: 3.02%
inclusion score [7]: 2
aggregation suppression score [8]: 1.7
period change [9]: 0.415 h (inactive)
parasite load remaining [10]: 106% (inactive)
viability [10]: 72.2%
inhibition [11]: -1% (inactive)
inhibition [12]: 6.14% (inactive)
red/green cell ratio (normalised) [13]: 0.83 (inactive)
normalised cell number [13, 20]: 1.23
normalised cell number [13, 21]: 1.02
fold change [14, 22]: 0.922 (inactive)
fold change [14, 23]: 2.79
cell count [14, 24]: 6500
cell count [14, 25]: 7050
outcome [15]: inactive
luciferase signal [16]: 56 AU (inactive)
z-score [17]: 0.265 (inactive)

NC(N)=NC(=O)c1nc(Cl)c(N2CCCCCC2)nc1N
period change [9]: 0.165 h (inactive)
inhibition [11]: -5% (inactive)
inhibition [12]: 12.2% (inactive)
red/green cell ratio (normalised) [13]: 0.8 (inactive)
normalised cell number [13, 20]: 1.26
normalised cell number [13, 21]: 1.01
fold change [14, 22]: 1.18 (inactive)
fold change [14, 23]: 1.04
cell count [14, 24]: 4710
cell count [14, 25]: 3990
outcome [15]: inactive
z-score [17]: -1.46 (inactive)

O=c1c2ccccc2oc2ccccc12
inhibition [12]: 0.222% (inactive)
red/green cell ratio (normalised) [13]: 1.1 (inactive)
normalised cell number [13, 20]: 0.96
normalised cell number [13, 21]: 1.06
fold change [14, 22]: 0.991 (inactive)
fold change [14, 23]: 0.506
cell count [14, 24]: 7550
cell count [14, 25]: 7620
z-score [18, 26]: -0.409 (inactive)
z-score [18, 27]: -0.0965
luciferase signal [16]: 64 AU (inactive)

CN1CCc2c(c3ccccc3n2Cc2ccccc2)C1
inhibition [1]: 13.5%
score [2]: 1.36
rescue above control [3]: -5.3
cytochrome c release ratio [4]: 1.12
inhibition of aggregation [5]: 26.7%
glutamate uptake change [6]: -0.3%
aggregation suppression score [8]: 1.16
parasite load remaining [10]: 52.3% (inactive) and 141% (inactive) and 69.3% (inactive)
viability [10]: 99% and 73.4% and 70.8%
inhibition [12]: 10.8% (inactive)
red/green cell ratio (normalised) [13]: 0.9 (inactive)
normalised cell number [13, 20]: 0.92
normalised cell number [13, 21]: 0.82
fold change [14, 22]: 0.847 (inactive)
fold change [14, 23]: 1.16
cell count [14, 24]: 8940
cell count [14, 25]: 10600
z-score [18, 26]: 0.038 (inactive)
z-score [18, 27]: 0.0579
remaining NAD [19]: 10 nM (inactive)

O=C(O)c1cc2cc(F)ccc2[nH]1
period change [9]: 0.04 h (inactive)
inhibition [11]: -2% (inactive)
inhibition [12]: 0.201% (inactive)
red/green cell ratio (normalised) [13]: 0.92 (inactive)
normalised cell number [13, 20]: 0.97
normalised cell number [13, 21]: 0.89
fold change [14, 22]: 0.936 (inactive)
fold change [14, 23]: 1.52
cell count [14, 24]: 9030
cell count [14, 25]: 9650
outcome [15]: inactive
luciferase signal [16]: 24 AU (inactive)
z-score [17]: 1.04 (inactive)

NC(=O)c1ccc[n+]([C@@H]2O[C@H](COP(=O)([O-])OP(=O)(O)OC[C@H]3O[C@@H](n4cnc5c(N)ncnc54)[C@H](O)[C@@H]3O)[C@@H](O)[C@H]2O)c1
inhibition [1]: 7.61%
score [2]: 1.51
rescue above control [3]: 2.62
cytochrome c release ratio [4]: 0.91
inhibition of aggregation [5]: 63.6%
glutamate uptake change [6]: 28.3%
inclusion score [7]: 2
aggregation suppression score [8]: 1.51
parasite load remaining [10]: 87.2% (inactive) and 76.6% (inactive)
viability [10]: 103% and 92.6%
inhibition [12]: 10.6% (inactive)
red/green cell ratio (normalised) [13]: 0.97 (inactive)
normalised cell number [13, 20]: 1.17
normalised cell number [13, 21]: 1.14
fold change [14, 22]: 0.824 (inactive) and 0.891 (inactive)
fold change [14, 23]: 1.3 and 1.13
cell count [14, 24]: 8060 and 11500
cell count [14, 25]: 9780 and 12900
z-score [18, 26]: -1.2 (inactive)
z-score [18, 27]: 0.344
remaining NAD [19]: 183 nM (active)
luciferase signal [16]: 72 AU (inactive)

O=C1OC(=O)C2C3CCC(O3)C12 (stereo unspecified)
period change [9]: -0.06 h (inactive)
inhibition [11]: -2% (inactive)
inhibition [12]: 14.8% (inactive)
red/green cell ratio (normalised) [13]: 0.77 (inactive)
normalised cell number [13, 20]: 1.38
normalised cell number [13, 21]: 1.06
fold change [14, 22]: 1.08 (inactive)
fold change [14, 23]: 0.974
cell count [14, 24]: 8750
cell count [14, 25]: 8080
outcome [15]: inactive
luciferase signal [16]: 52 AU (inactive)
z-score [17]: -0.385 (inactive)

COc1c2ccoc2cc2oc(=O)ccc12
inhibition [1]: -19.8%
score [2]: 1.02
rescue above control [3]: 6.75
cytochrome c release ratio [4]: 1.07
inhibition of aggregation [5]: 80.3%
glutamate uptake change [6]: -26.6%
inclusion score [7]: 2
aggregation suppression score [8]: 0.569
inhibition [12]: -3.29% (inactive)
red/green cell ratio (normalised) [13]: 0.94 (inactive)
normalised cell number [13, 20]: 1.1
normalised cell number [13, 21]: 1.03
fold change [14, 22]: 0.859 (inactive)
fold change [14, 23]: 0.824
cell count [14, 24]: 8190
cell count [14, 25]: 9530
z-score [18, 26]: -0.332 (inactive)
z-score [18, 27]: -0.177
remaining NAD [19]: 10 nM (inactive)
luciferase signal [16]: 28 AU (inactive)

NC(N)=NCCCCN=C(N)N
inhibition [1]: 0.26%
score [2]: 1.07
rescue above control [3]: -1.01
cytochrome c release ratio [4]: 1.43
inhibition of aggregation [5]: 83.3%
glutamate uptake change [6]: 11.5%
inclusion score [7]: 2
aggregation suppression score [8]: 1.37
period change [9]: 0.195 h (inactive)
parasite load remaining [10]: 111% (inactive)
viability [10]: 108%
inhibition [11]: -3% (inactive)
inhibition [12]: -2.55% (inactive)
red/green cell ratio (normalised) [13]: 0.92 (inactive)
normalised cell number [13, 20]: 1.06
normalised cell number [13, 21]: 0.97
fold change [14, 22]: 0.968 (inactive) and 0.866 (inactive)
fold change [14, 23]: 0.983 and 0.933
cell count [14, 24]: 9930 and 7710
cell count [14, 25]: 10300 and 8910
outcome [15]: inactive
luciferase signal [16]: 52 AU (inactive)
z-score [17]: 0.645 (inactive)

NCCCCC(=O)O
period change [9]: 0.155 h (inactive)
parasite load remaining [10]: 89.3% (inactive)
viability [10]: 71.9%
inhibition [11]: -1% (inactive)
inhibition [12]: -7.89% (inactive)
red/green cell ratio (normalised) [13]: 0.85 (inactive)
normalised cell number [13, 20]: 1.1
normalised cell number [13, 21]: 0.94
fold change [14, 22]: 1 (inactive)
fold change [14, 23]: 1.48
cell count [14, 24]: 10300
cell count [14, 25]: 10300
outcome [15]: inactive
luciferase signal [16]: 52 AU (inactive)
z-score [17]: 0.885 (inactive)

Cc1cc(/C=C/c2ccc3cc(N(C)C)ccc3[n+]2C)c(C)n1-c1ccccc1
inhibition [1]: 21.2%
score [2]: -2.18
rescue above control [3]: 0
cytochrome c release ratio [4]: 0.75
inhibition of aggregation [5]: -12.8%
glutamate uptake change [6]: -15.7%
aggregation suppression score [8]: -0.227
parasite load remaining [10]: 0.35% (inactive) and 0.64% (inactive)
viability [10]: 46.6% and 62.4%
inhibition [12]: 5.46% (inactive)
red/green cell ratio (normalised) [13]: 2.7 (active)
normalised cell number [13, 20]: 0.4
normalised cell number [13, 21]: 1.08
fold change [14, 22]: 1.07 (inactive)
fold change [14, 23]: 0.697
cell count [14, 24]: 1790
cell count [14, 25]: 1670
remaining NAD [19]: 10 nM (inactive)
luciferase signal [16]: 28 AU (inactive)
